Experimental data: PubChem BioAssay (Tox21)
Records with an inconclusive call do not appear. Calls of active or inactive are those of the source. Unless noted, calls come from the whole dose curve; as a rule, active = well fitted curve in the direction sought with a large enough effect in the repeat runs; inconclusive = weak or mixed curves; inactive = no such curve, though single readings can be large; an effect the other way counts as inactive or inconclusive.

How the values were obtained:
[1] = qHTS assay for small molecule agonists of the p53 signaling pathway (AID 651631; calls by dose curve; note: nearly all actives have a fitted effect of over 15% in size)
Summary of the method: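 Testing took place in human colorectal HCT-116 cells with stable p53RE-driven beta-lactamase. After 16 h of compound exposure at 37 °C, a FRET substrate was added and fluorescence recorded 2 h later.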

[2] = qHTS assay for small molecules that induce genotoxicity in human embryonic kidney cells expressing luciferase-tagged ATAD5 (AID 651632); note: nearly all actives have a fitted effect of over 15% in size
Summary of the method: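 HEK293T cells carrying a luciferase reporter tagged to ATAD5 were exposed to compound or DMSO vehicle for 16 hr at 37C, 5% CO2. Amplite was added, and after 30 min at room temperature luciferase activity was read as a marker of ATAD5 induction.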

[3] = qHTS assay for small molecule agonists of the p53 signaling pathway - cell viability (AID 651633; calls by dose curve; note: series mostly up to about 83 µM; nearly all actives have a fitted effect of over 30% in size)
Summary of the method: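 p53RE-bla cells, seeded at 4,000 per well and rested 5 h at 37 C/5% CO2, received compounds in DMSO for 16 h at 37 C. CellTiter-Glo was then added, and luminescence was read after 30 min at room temperature to gauge cytotoxicity.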

[4] = qHTS assay for small molecules that induce genotoxicity in human embryonic kidney cells expressing luciferase-tagged ATAD5 - cell viability (AID 651634; calls by dose curve; note: nearly all actives have a fitted effect of over 25% in size)
Summary of the method: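 HEK293T cells expressing luciferase-tagged ATAD5 were exposed to compound or DMSO for 15.5 hr at 37C, 5% CO2. Viability was then read as live-cell protease activity by CellTiter-Fluor fluorescence after 30 min at 37C.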

[5] = qHTS assay for small molecule disruptors of the mitochondrial membrane potential - cell viability (AID 720634; calls by dose curve;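 note: human HepG2 liver cancer cells; series mostly up to about 83 µM; nearly all actives have a fitted effect of over 20% in size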)
Summary of the method: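 HepG2 cells seeded overnight at 37 C, then exposed to compound or DMSO for 1 hr at 37 C, 5% CO2. m-MPI dye added, then CellTiter-Glo for 30 min at room temperature; viability read as ATP luminescence.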

[6] = qHTS assay to test for compound auto fluorescence at 590 nm (red) in HepG2 cells (AID 720674)
Summary of the method: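 Intrinsic compound fluorescence in the red window (Ex/Em 540/590 nm) is measured in attached HepG2 cells exposed for 1 hr, DMSO vehicle as baseline, benchmarked to Rose Bengal sodium.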

[7] = qHTS assay to test for compound auto fluorescence at 535 nm (green) in HepG2 cells (AID 720675)
[8] = qHTS assay to test for compound auto fluorescence at 460 nm (blue) in HEK293 cells (AID 720678)
Summary of the method: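 HEK293 cells (2,000 per well, medium with 10% dialyzed FBS) attached for 4-5 hr at 37C, then received compound and stood overnight at 37C, 5% CO2. Blue fluorescence was read at Ex/Em 405/460 nm and expressed relative to triamterene.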

[9] = qHTS assay to test for compound auto fluorescence at 590 nm (red) in HEK293 cells (AID 720679)
Summary of the method: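 HEK293 cells (2,000/well, medium with 10% dialyzed FBS) attached for 4-5 hr at 37C, received 23 nL compound and were incubated overnight at 37C, 5% CO2. Red fluorescence was then read at 540/590nm Ex/Em, referenced to Rose Bengal sodium.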

[10] = qHTS assay to test for compound auto fluorescence at 535 nm (green) in HEK293 cells (AID 720680)
[11] = qHTS assay to test for compound auto fluorescence at 460 nm (blue) in HEK293 cell free culture (AID 720681)
Summary of the method: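 Test compounds were pinned into cell-free culture medium (DMEM with 10% FBS) and fluorescence was read directly at Ex/Em 405/460 nm. Signals were expressed as fluorescence equivalents of triamterene, with DMSO vehicle as control.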

[12] = qHTS assay to test for compound auto fluorescence at 535 nm (green) in HEK293 cell free culture (AID 720682)
Summary of the method: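 DMEM + 10% FBS, cell-free; cpd or DMSO pinned in; Ex485/Em535 read; output as fluorescein-equivalent signal.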

[13] = qHTS assay to test for compound auto fluorescence at 590 nm (red) in HEK293 cell free culture (AID 720683)
Summary of the method: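 Tox21 10K library compounds were pinned into cell-free DMEM with 10% FBS and fluorescence was read at excitation 540 nm. Activity is expressed as Rose Bengal sodium equivalency.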

[14] = qHTS assay to test for compound auto fluorescence at 590 nm (red) in HepG2 cell free culture (AID 720684)
Summary of the method: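 Red fluorescence (540 nm excitation, 590 nm emission) was measured after compound transfer into cell-free MEM supplemented with 10% FBS. Values are equivalencies against Rose Bengal sodium.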

[15] = qHTS assay to test for compound auto fluorescence at 460 nm (blue) in HepG2 cell free culture (AID 720685)
Summary of the method: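 Compound (23 nL) or DMSO pinned into cell-free MEM with 10% FBS; blue fluorescence read at 405/460 nm excitation/emission, expressed as auto-fluorescence equivalency to triamterene.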

[16] = qHTS assay to test for compound auto fluorescence at 535 nm (green) in HepG2 cell free culture (AID 720686)
[17] = qHTS assay to test for compound auto fluorescence at 460 nm (blue) in HepG2 cells (AID 720687)
Summary of the method: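 Cells (2,000/well in MEM with 10% FBS) attached overnight at 37 C, then were exposed to compound or DMSO for 1 hr at 37 C, 5% CO2. Fluorescence read at Ex/Em 405/460 nm, expressed as triamterene-equivalent signal.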

[18] = biological target: Glucocorticoid receptor (Homo sapiens) (UniProt P04150); assay: qHTS assay to identify small molecule agonists of the glucocorticoid receptor (GR) signaling pathway (AID 720691; active = well fitted activation curve with a large enough effect in the signal ratio in the repeat runs, not every such curve was filed as active; the % refers to the signal ratio)
Sequence of Glucocorticoid receptor (Homo sapiens) (P04150 whole entry, looked up): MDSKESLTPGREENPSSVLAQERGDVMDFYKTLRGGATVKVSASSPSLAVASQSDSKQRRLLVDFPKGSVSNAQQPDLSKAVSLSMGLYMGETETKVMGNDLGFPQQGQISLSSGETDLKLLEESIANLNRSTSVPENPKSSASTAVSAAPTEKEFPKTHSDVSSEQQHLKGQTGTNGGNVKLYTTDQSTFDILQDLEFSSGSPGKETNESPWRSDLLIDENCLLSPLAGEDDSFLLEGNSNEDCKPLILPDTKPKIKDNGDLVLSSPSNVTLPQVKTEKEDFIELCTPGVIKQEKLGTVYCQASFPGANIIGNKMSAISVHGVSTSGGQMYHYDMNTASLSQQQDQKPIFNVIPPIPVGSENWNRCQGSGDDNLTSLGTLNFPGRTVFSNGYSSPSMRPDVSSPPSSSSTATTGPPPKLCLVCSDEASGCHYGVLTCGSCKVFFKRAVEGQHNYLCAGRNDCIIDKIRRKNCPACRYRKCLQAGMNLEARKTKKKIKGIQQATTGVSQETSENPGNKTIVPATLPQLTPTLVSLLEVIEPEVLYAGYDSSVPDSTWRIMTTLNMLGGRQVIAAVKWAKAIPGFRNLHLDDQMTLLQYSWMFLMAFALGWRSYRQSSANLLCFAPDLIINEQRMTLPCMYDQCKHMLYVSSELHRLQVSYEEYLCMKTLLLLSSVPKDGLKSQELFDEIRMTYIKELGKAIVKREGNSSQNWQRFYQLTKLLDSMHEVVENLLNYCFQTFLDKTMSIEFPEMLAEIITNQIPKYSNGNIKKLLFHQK
Summary of the method: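 GR-bla HeLa cells (beta-lactamase reporter under glucocorticoid response element) were plated 4 h at 37 C/5% CO2, given compounds in DMSO, and incubated 18 h at 37 C. LiveBLAzer B/G FRET substrate was added for 2 h at room temperature, then fluorescence intensity read.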

[19] = biological target: Glucocorticoid receptor (Homo sapiens) (UniProt P04150); assay: qHTS assay to identify small molecule antagonists of the glucocorticoid receptor (GR) signaling pathway (AID 720692; active = well fitted inhibition curve with a large enough effect in the signal ratio in the repeat runs, not every such curve was filed as active; the % refers to the signal ratio)
Summary of the method: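 GR-bla HeLa cells (beta-lactamase reporter under glucocorticoid response element) were pre-plated 4 h at 37 C, treated with compounds plus 5 nM dexamethasone (final) for 18 h, then read by LiveBLAzer B/G FRET fluorescence after 2 h.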
% is set by controls: 0 for no effect and ±100 for the full control effect.

Cc1cc(N)no1
inactive: Potency [1] | Potency [2] | outcome [3] | outcome [4] | outcome [5] | outcome [6] | outcome [7] | outcome [8] | outcome [9] | outcome [10] | outcome [11] | outcome [12] | outcome [13] | outcome [14] | outcome [15] | outcome [16] | outcome [17] | Potency [18] | outcome [19]

CCN(CC)CC
inactive: Potency [1] | Potency [2] | outcome [3] | outcome [4] | outcome [6] | outcome [7] | outcome [8] | outcome [9] | outcome [10] | outcome [11] | outcome [12] | outcome [13] | outcome [14] | outcome [15] | outcome [16] | outcome [17] | outcome [19]

O=C1c2ccccc2C(=O)N1CO
inactive: Potency [1] | Potency [2] | outcome [3] | outcome [4] | outcome [5] | outcome [6] | outcome [7] | outcome [8] | outcome [9] | outcome [10] | outcome [11] | outcome [12] | outcome [13] | outcome [14] | outcome [15] | outcome [16] | outcome [17] | Potency [18] | outcome [19]

Cc1cc(C)c(N)c(Cl)c1
inactive: Potency [1] | Potency [2] | outcome [3] | outcome [4] | outcome [6] | outcome [7] | outcome [8] | outcome [9] | outcome [10] | outcome [11] | outcome [12] | outcome [13] | outcome [14] | outcome [15] | outcome [17] | outcome [19]

CCN1CCN(C(=O)N[C@@H](C(=O)N[C@@H]2C(=O)N3C(C(=O)O)=C(CSc4nnnn4C)CS[C@H]23)c2ccc(O)cc2)C(=O)C1=O
inactive: Potency [1] | Potency [2] | outcome [3] | outcome [4] | outcome [5] | outcome [6] | outcome [8] | outcome [9] | outcome [10] | outcome [11] | outcome [12] | outcome [13] | outcome [14] | outcome [15] | outcome [16] | outcome [17]

CCCCCC(=O)CC
inactive: Potency [1] | Potency [2] | outcome [3] | outcome [4] | outcome [6] | outcome [7] | outcome [8] | outcome [9] | outcome [11] | outcome [12] | outcome [13] | outcome [14] | outcome [15] | outcome [16] | outcome [17]

Cc1ccc(S(=O)(=O)NC(=O)NN2CC3CCCC3C2)cc1 (stereo not given)
inactive: Potency [1] | Potency [2] | outcome [3] | outcome [4] | outcome [5] | fluorescence, relative to Rose Bengal [6] 0.0207% [at 18.6 µM] | fluorescence, % of triamterene [8] -0.0452% [at 18.6 µM] | fluorescence, % of fluorescent control [9] -0.0362% [at 18.6 µM] | fluorescence, % of fluorescein [10] -0.0141% [at 18.6 µM] | fluorescence, % of fluorescent control [11] 0.0029% [at 18.6 µM] | activity change [12] -0.0097% [at 18.6 µM] | fluorescence, % of fluorescent control [13] 0.167% [at 18.6 µM] | fluorescence, % of Rose Bengal [14] 0.0439% [at 18.6 µM] | fluorescence, % of fluorescent control [15] -0.0187% [at 18.6 µM] | fluorescence, % of fluorescein control [16] -0.0072% [at 18.6 µM] | fluorescence, % of fluorescent control [17] -0.0447% [at 18.6 µM]

O=C1Nc2ccccc2C1=O
inactive: Potency [1] | Potency [2] | outcome [3] | outcome [4] | outcome [5] | outcome [6] | outcome [7] | outcome [8] | outcome [9] | outcome [10] | outcome [11] | outcome [12] | outcome [13] | outcome [14] | outcome [15] | outcome [17] | outcome [19]
